Results published in PubChem BioAssay (NCI).
This is part of a sample that, as a whole, favours compounds with a hit. Of some 83,000 tested, about 20% had one in any assay.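 Method: cells in 96-well plates; compound added at one concentration; 48 h incubation; percent growth measured; values under 10 scored active.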 Unmarked numbers belong to inactive results. The source made the active and inactive calls.

System: HL-60(TB) leukemia
Test: NCI-60 one-dose screen, 48 h (100 = growth as untreated, 0 = no growth, -100 = all killed)
Conditions: 10 µM unless noted

**Q.** `COC1(OC)C2(Cl)CCC1(Cl)C(Cl)=C2Cl` was tested. Which growth did it give?
**A.** 139%

**Q.** With `N=C(N)c1ccc(-c2ccc(-c3cc(Cl)cc(Cl)c3)o2)nc1` as the compound, how does the growth read?
**A.** -74.7% (active)

**Q.** How did the growth turn out when `C[C@@H]1CC2C3CCC4=CC(=O)C=C[C@]4(C)[C@@]3(Cl)[C@@H](O)C[C@]2(C)[C@@]1(OC(=O)c1ccco1)C(=O)CCl` (stereo not given in full) was run?
**A.** 78.2%

**Q.** `COc1cc2c(cc1OC)-c1ccc3cc4c(cc3c1N(CCN(C)C)C2)OCO4` was tested. Which growth did it give?
**A.** -33.9% (active)

**Q.** `Clc1cccc(-c2nc(-c3cccs3)no2)c1` was tested. Which growth did it give?
**A.** 98.4%

**Q.** `O=C(Nc1cc(F)cc2cccnc12)c1cnc(N2CCNCC2)cn1` was tested. Which growth did it give?
**A.** 77.1%

**Q.** How did the growth turn out when `COc1ccc(-c2conc2-c2ccccc2)cc1` was run?
**A.** 15.1%

**Q.** How did the growth turn out when `Cc1ccc(O)c(N2C(=NCc3ccco3)NS(=O)(=O)c3cnccc32)c1` was run?
**A.** 114%

**Q.** For `CC(=O)O[C@@H]1CC2C(C)(C)CCCC2(C)C2=C1C(=O)C(C(C)C)=CC2=O` (stereo not given in full), which growth is on record?
**A.** 1.18% (active)

**Q.** For `CC(=O)OC[C@]12CC[C@@H]([C@@H](C)c3nnc(-c4ccncc4)o3)[C@@H]1[C@H]1CC[C@@H]3[C@@]4(C)CC[C@H](OC(C)=O)C(C)(C)[C@@H]4CC[C@@]3(C)[C@]1(C)CC2`, which growth is on record?
**A.** 61.1%

**Q.** With `CCN1C(=O)N(CC)C2NC(SC)=NC21` (stereo not given) as the compound, how does the growth read?
**A.** 103%

**Q.** With `C/C(=C\CCc1ccsc1)CC/C=C(\C)CCCN1CCSCC1` as the compound, how does the growth read?
**A.** 67.7%

**Q.** How did the growth turn out when `O=C(CCl)Oc1ccc(OC(=O)CCl)cc1` was run?
**A.** 8.83% (active)

**Q.** With `COc1ccc(OC)c(Cn2cc3c(c2-c2ccccc2)CCc2cnoc2-3)c1` as the compound, how does the growth read?
**A.** 32.2%

**Q.** Which growth does the source give for `O=c1[nH]c(-c2ccc(Cl)cc2)cn1-c1ccc(-n2cc(-c3ccc(Cl)cc3)[nH]c2=O)cc1` here?
**A.** 112%

**Q.** Which growth does the source give for `Cc1cn(C2CC(N=[N+]=[N-])C(COP(=O)(O)OP(=O)(O)OP(=O)(O)O)O2)c(=O)[nH]c1=O` (stereo not given) here?
**A.** -96.5% (active)

**Q.** How did the growth turn out when `CCc1cccc2c1S/C(=C/c1ccc(Cl)cc1)C2=O` was run?
**A.** 93.5%

**Q.** For `CS(=O)(=O)c1ccc(-n2nc(-c3ccc(Br)cc3)c3ccccc3c2=O)cc1`, which growth is on record?
**A.** 93.3%

**Q.** How did the growth turn out when `Cc1[nH]n(-c2cccc(Cl)c2)c(=O)c1/C=C1\C=Nc2ccc(Br)cc21` was run?
**A.** 38.5%

**Q.** `CCc1c(C(=O)N[C@@H](C(=O)OCc2ccccc2)C(C)O)[nH]c2ccc(Cl)cc12` (stereo not given in full) was tested. Which growth did it give?
**A.** 122%

**Q.** Which growth does the source give for `Cc1ccc(S(=O)(=O)N(CC[C@@H]2C[C@H]2c2cc3ccccc3o2)C(=O)NC2CCCCC2)cc1` here?
**A.** 105%

**Q.** How did the growth turn out when `CC1(C)OC2=C(CC1Br)C(=O)C(=O)c1ccccc12` (stereo not given) was run?
**A.** -8.14% (active)

**Q.** How did the growth turn out when `COCCCN1CC(O)=C(c2nc(-c3ccc(C)cc3)cs2)C1=N` was run?
**A.** 84.9%

**Q.** `Cc1c(NCc2nnc3n(Cc4ccccc4)c(=O)c4c5c(sc4n23)CCCC5)c(=O)n(-c2ccccc2)n1C` was tested. Which growth did it give?
**A.** 80%

**Q.** Which growth does the source give for `Cc1cc(=O)n(C(=S)Nc2ccc(Cl)cc2)c2cc(O)ccc12` here?
**A.** 111%

**Q.** For `CCNCCNc1cc(-c2ccc(Cl)c(Cl)c2)c(C#N)c2nc3ccccc3n12`, which growth is on record?
**A.** -62.3% (active)

**Q.** For `CCOC(=O)c1cc(C(=O)c2cc(OC)c(OC)c(OC)c2)n2c1ccc1ccccc12`, which growth is on record?
**A.** -12.9% (active)

**Q.** For `C[C@]12CCc3nc(Nc4ccccc4)sc3C1=CC[C@@H]1[C@@H]2CC[C@]2(C)/C(=N/NC(N)=S)CC[C@@H]12`, which growth is on record?
**A.** 49%

**Q.** For `COc1ccn2c(C(C)=O)cc(C(=O)c3ccc4c(c3)Sc3ccccc3N4)c2c1`, which growth is on record?
**A.** -9.97% (active)

**Q.** How did the growth turn out when `COc1cc(C2C3=C(COC3=O)N(CCO)c3cc4c(cc32)CCC4)cc(OC)c1O` (stereo not given) was run?
**A.** -8.61% (active)

**Q.** With `CC(=O)Oc1csc(N(C(C)=O)c2cc(C(=O)O)cc(C(=O)O)c2)n1` as the compound, how does the growth read?
**A.** 113%

**Q.** With `Cc1cc2oc(=O)cc(CP(=O)(O)O)c2cc1O` as the compound, how does the growth read?
**A.** 111%

**Q.** For `CCN1CCCC(Nc2cc(C)nc(/N=C(/N)Nc3ccc(Cl)c(Cl)c3)n2)C1` (stereo not given), which growth is on record?
**A.** -42.7% (active)

**Q.** For `O=S1(=O)N(Cc2ccccc2)[C@@H](Cc2ccccc2)[C@H](O)[C@H](O)[C@H](Cc2ccccc2)N1Cc1ccccc1`, which growth is on record?
**A.** -4.17% (active)

**Q.** With `CCOC(=O)c1ccoc1` as the compound, how does the growth read?
**A.** 118%

**Q.** Which growth does the source give for `c1ccc([P+](CCCc2n(Cc3ccc4ccccc4c3)c3ccccc3[n+]2Cc2ccc3ccccc3c2)(c2ccccc2)c2ccccc2)cc1` here?
**A.** 22.6%

**Q.** How did the growth turn out when `Cc1ccc(C2SCC(=O)N2NC(=O)c2[nH]c3ccc(F)cc3c2-c2ccccc2)cc1` (stereo not given) was run?
**A.** 78.6%

**Q.** For `[O-][N+](=Nc1cccc(Cl)c1)c1cccc(Cl)c1`, which growth is on record?
**A.** 132%

**Q.** Which growth does the source give for `Cc1cc(I)nc2ccccc12` here?
**A.** 88.8%

**Q.** `O=c1[nH]c(NCc2nnnn2-c2ccc(Br)cc2)nc2sc3c(c12)CCCC3` was tested. Which growth did it give?
**A.** 103%
